Where “and” joins values, the source holds several entries; their conditions need not be identical. Identical values can stand only once. Results filed as inconclusive are left out. Calls of active or inactive are those of the source. Unless noted, calls follow the shape of the dose curve; as a rule, active = well fitted curve in the direction sought with a large enough effect in the repeat runs; inconclusive = weak or mixed curves; inactive = no such curve, though single readings can be large; an effect the other way counts as inactive or inconclusive.
How the values were obtained:
[1] = qHTS assay to identify small molecule agonists of the peroxisome proliferator-activated receptor delta (PPARd) signaling pathway - cell viability counter screen (AID 743211); also: nearly all actives have a fitted effect of over 55% in size; also: potency is read from the fitted curve at half-maximal effect
Method in brief: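 PPARd-bla HEK293H cells (3000/well) were pre-incubated 5 h at 37 C, then exposed to compound for 17 h at 37 C. After 2 h with LiveBLAzer substrate, CellTiter-Glo was added to the same wells; luminescence read after 30 min at room temperature.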

[2] = qHTS assay to identify small molecule antagonists of the peroxisome proliferator-activated receptor delta (PPARd) signaling pathway - cell viability counter screen (AID 743213); also: nearly all actives have a fitted effect of over 50% in size; also: potency is read from the fitted curve at half-maximal effect
Method in brief: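 PPARd-bla HEK293H cells (3000/well) got compound plus 300 nM L165041 agonist for 17 h at 37 C. Viability in the same wells came from CellTiter-Glo luminescence after 30 min at room temperature.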

[3] = qHTS assay to identify small molecule agonists of the farnesoid-X-receptor (FXR) signaling pathway - cell viability counter screen (AID 743218); also: potency is read from the fitted curve at half-maximal effect; nearly all actives have a fitted effect of over 45% in size
Method in brief: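 Readout: CellTiter-Glo luminescence, 30 min RT, multiplexed after the FXR-bla FRET reading. HEK 293T FXR-UAS-bla cells received compound 5 h post-plating and were incubated 16 h at 37 C.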

[4] = qHTS assay to identify small molecule antagonists of the farnesoid-X-receptor (FXR) signaling pathway - cell viability counter screen (AID 743221; active = well fitted cell-killing curve with a large enough effect in the repeat runs, not every such curve was filed as active; also: nearly all actives have a fitted effect of over 50% in size; also: potency is read from the fitted curve at half-maximal effect)
Method in brief: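 GeneBLAzer FXR-UAS-bla HEK 293T cells, compound plus chenodeoxycholic acid (50 uM final), 16 h at 37 C. CellTiter-Glo added to the same wells after the beta-lactamase read; luminescence read after 30 min at room temperature as viability.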

[5] = molecular target: Vitamin D3 receptor (Homo sapiens) (UniProt P11473); experiment: qHTS assay to identify small molecule agonists of the vitamin D receptor (VDR) signaling pathway (AID 743222; calls by dose curve; also: potency is read from the fitted curve at half-maximal effect)
Sequence of Vitamin D3 receptor (Homo sapiens) (P11473 whole entry, looked up): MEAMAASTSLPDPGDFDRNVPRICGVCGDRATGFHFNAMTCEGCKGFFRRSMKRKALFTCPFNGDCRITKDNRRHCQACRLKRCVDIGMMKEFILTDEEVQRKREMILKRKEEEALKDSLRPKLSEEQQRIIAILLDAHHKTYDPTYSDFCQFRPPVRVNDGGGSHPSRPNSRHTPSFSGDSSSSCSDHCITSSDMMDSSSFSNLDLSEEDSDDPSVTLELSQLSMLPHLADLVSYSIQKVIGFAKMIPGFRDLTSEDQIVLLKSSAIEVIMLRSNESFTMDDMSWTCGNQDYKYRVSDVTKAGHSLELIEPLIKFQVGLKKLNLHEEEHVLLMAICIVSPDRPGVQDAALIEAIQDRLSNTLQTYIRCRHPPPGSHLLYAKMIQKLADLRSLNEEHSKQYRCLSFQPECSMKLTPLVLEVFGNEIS
Method in brief: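 Following 4 h attachment at 37C, VDR-bla cells (2,000 per well) received DMSO-dissolved compounds or controls. After 16 h incubation, LiveBLAzer B/G FRET substrate was added and fluorescence read 2 h later at room temperature.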

[6] = qHTS assay to identify small molecule agonists of the NFkB signaling pathway - cell viability counter screen (AID 1159515; calls by dose curve; also: nearly all actives have a fitted effect of over 55% in size; also: potency is read from the fitted curve at half-maximal effect)
Method in brief: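 Plate 2,000 NFkB-bla ME-180 cells/well; incubate overnight. Add compounds, 5 hr at 37 C. Add FRET substrate, 1.5 hr RT. Add CellTiter-Glo, 30 min RT; read luminescence.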

[7] = qHTS assay to identify small molecule agonists of the endoplasmic reticulum stress response signaling pathway - cell viability counter screen (AID 1159517; calls by dose curve; also: nearly all actives have a fitted effect of over 50% in size; also: potency is read from the fitted curve at half-maximal effect)
Method in brief: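 Cpd-treated ESRE-bla HeLa (5 hr, 37 C) → LiveBLAzer 2 hr RT → CellTiter-Glo 30 min RT → luminescence.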

[8] = molecular target: Nuclear receptor ROR-gamma (Homo sapiens) (UniProt P51449); experiment: qHTS assay to identify small molecule antagonists of the retinoid-related orphan receptor gamma (ROR-gamma) signaling pathway (AID 1159521; also: nearly all actives have a fitted effect of over 50% in size; also: potency is read from the fitted curve at half-maximal effect)
Method in brief: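 Tet-on ROR-gamma CHO cells with ROR response element-luciferase reporter; compounds added 2 hr before 1 uM doxycycline induction, then 16 hr at 37 C. Antagonism scored as decreased ONE-Glo luminescence.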

[9] = qHTS assay to identify small molecule agonists of the vitamin D receptor (VDR) signaling pathway - cell viability counter screen (AID 743224); also: nearly all actives have a fitted effect of over 50% in size; also: potency is read from the fitted curve at half-maximal effect
Method in brief: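 In parallel with the bla FRET readout, cytotoxicity toward VDR-bla cells after 16 h compound exposure was assessed by CellTiter-Glo, with luminescence recorded after a 30 min room-temperature incubation.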

[10] = qHTS assay to identify small molecule antagonists of the vitamin D receptor (VDR) signaling pathway - cell viability counter screen (AID 743225); also: nearly all actives have a fitted effect of over 50% in size; also: potency is read from the fitted curve at half-maximal effect
Method in brief: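 VDR-UAS-bla HEK 293T cells were plated and incubated 4 h at 37C, then dosed with compound plus 3 nM (final) 1-alpha,25-dihydroxyvitamin D3 for 16 h. After the 2 h beta-lactamase read, viability in the same wells was read as CellTiter-Glo luminescence after 30 min at room temperature.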

[11] = qHTS assay to identify small molecule agonists of the AP-1 signaling pathway - cell viability counter screen (AID 1159525; calls by dose curve; also: nearly all actives have a fitted effect of over 55% in size; also: potency is read from the fitted curve at half-maximal effect)
Method in brief: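 Each titration point was normalised to DMSO and tetra n-octyl ammonium bromide controls. The read was Cell Titer Glo luminescence after 30 min at RT, following 5 h compound exposure of ME-180 AP-1-bla cells at 37 °C.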

[12] = molecular target: Peroxisome proliferator-activated receptor delta (Homo sapiens) (UniProt Q03181); experiment: qHTS assay to identify small molecule agonists of the peroxisome proliferator-activated receptor delta (PPARd) signaling pathway (AID 743212; calls by dose curve)
Sequence of Peroxisome proliferator-activated receptor delta (Homo sapiens) (Q03181 whole entry, looked up): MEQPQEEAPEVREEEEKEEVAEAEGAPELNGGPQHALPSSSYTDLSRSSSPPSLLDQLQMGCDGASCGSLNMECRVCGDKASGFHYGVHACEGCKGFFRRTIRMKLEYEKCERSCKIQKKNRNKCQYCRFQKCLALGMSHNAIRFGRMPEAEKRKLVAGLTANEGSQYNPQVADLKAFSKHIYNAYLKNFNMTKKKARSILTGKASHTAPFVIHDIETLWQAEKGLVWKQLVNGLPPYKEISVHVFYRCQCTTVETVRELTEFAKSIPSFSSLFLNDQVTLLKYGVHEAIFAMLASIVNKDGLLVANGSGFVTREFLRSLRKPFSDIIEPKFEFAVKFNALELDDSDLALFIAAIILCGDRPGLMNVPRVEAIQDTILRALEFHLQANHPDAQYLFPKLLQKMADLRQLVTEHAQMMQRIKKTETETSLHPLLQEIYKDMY
Method in brief: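 Cells expressing a UAS-driven beta-lactamase reporter (PPARd-bla HEK293H) were given test compounds after a 5 h settle and kept at 37 C. Reporter activity was then measured as FRET fluorescence using LiveBLAzer B/G substrate.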

[13] = molecular target: Peroxisome proliferator-activated receptor delta (Homo sapiens) (UniProt Q03181); experiment: qHTS assay to identify small molecule antagonists of the peroxisome proliferator-activated receptor delta (PPARd) signaling pathway (AID 743215; active = well fitted inhibition curve with a large enough effect in the signal ratio in the repeat runs, not every such curve was filed as active; the % refers to the signal ratio;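 also: cells stimulated with agonist L165041 at 300 nM final during compound exposure; series mostly up to about 62 µM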)
Method in brief: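 Fluorescence from cleaved LiveBLAzer B/G FRET substrate (2 h, room temperature) reports PPARd-driven beta-lactamase in HEK293H UAS-bla cells. Cells had been treated 17 h at 37 C with compound plus 300 nM final L165041.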

[14] = molecular target: Bile acid receptor (Homo sapiens) (UniProt Q96RI1); experiment: qHTS assay to identify small molecule antagonists of the farnesoid-X-receptor (FXR) signaling pathway (AID 743217; active = well fitted inhibition curve with a large enough effect in the signal ratio in the repeat runs, not every such curve was filed as active; the % refers to the signal ratio)
Sequence of Bile acid receptor (Homo sapiens) (Q96RI1 whole entry, looked up): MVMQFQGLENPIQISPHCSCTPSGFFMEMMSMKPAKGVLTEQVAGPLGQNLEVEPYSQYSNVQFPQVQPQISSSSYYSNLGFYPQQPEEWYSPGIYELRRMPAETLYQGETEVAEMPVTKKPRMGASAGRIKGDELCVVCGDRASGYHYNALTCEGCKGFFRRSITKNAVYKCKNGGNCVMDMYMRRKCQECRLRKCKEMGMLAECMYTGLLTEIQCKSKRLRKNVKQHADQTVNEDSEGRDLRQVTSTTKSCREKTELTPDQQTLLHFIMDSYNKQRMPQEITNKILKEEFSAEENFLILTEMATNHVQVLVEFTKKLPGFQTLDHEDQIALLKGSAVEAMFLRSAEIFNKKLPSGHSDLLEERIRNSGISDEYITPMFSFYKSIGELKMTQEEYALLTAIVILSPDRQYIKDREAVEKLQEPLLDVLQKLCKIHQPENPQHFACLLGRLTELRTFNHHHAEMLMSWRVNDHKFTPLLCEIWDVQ
Method in brief: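 FRET fluorescence after 2 h room-temperature LiveBLAzer loading gives the readout. Prior step: FXR-bla HEK 293T cells, seeded and incubated 5 h, received test compounds plus 50 uM final CDCA for 16 h at 37 °C.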

[15] = molecular target: Bile acid receptor (Homo sapiens) (UniProt Q96RI1); experiment: qHTS assay to identify small molecule agonists of the farnesoid-X-receptor (FXR) signaling pathway (AID 743220; active = well fitted activation curve with a large enough effect in the signal ratio in the repeat runs, not every such curve was filed as active; the % refers to the signal ratio)
Method in brief: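 FXR-UAS-bla HEK 293T cells carrying a UAS-driven beta-lactamase reporter were plated for 5 h at 37C/5% CO2, then exposed to DMSO-dissolved Tox21 10K compounds for 16 h at 37C. A LiveBLAzer B/G FRET substrate was loaded for 2 h at room temperature before fluorescence reading.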

[16] = molecular target: Vitamin D3 receptor (Homo sapiens) (UniProt P11473); experiment: qHTS assay to identify small molecule antagonists of the vitamin D receptor (VDR) signaling pathway (AID 743223; active = well fitted inhibition curve with a large enough effect in the signal ratio in the repeat runs, not every such curve was filed as active; the % refers to the signal ratio)
Method in brief: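 VDR-bla cells were treated with compound plus 3 nM final 1alpha,25-dihydroxyvitamin D3 for 16 h at 37C. Beta-lactamase reporter read by B/G FRET substrate fluorescence after 2 h at room temperature. qHTS format.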

[17] = qHTS assay to identify small molecule agonists of the AP-1 signaling pathway (AID 1159526; calls by dose curve)
[18] = molecular target: Retinoic acid receptor RXR-alpha (Homo sapiens) (UniProt P19793); experiment: qHTS assay to identify small molecule agonists of the RXR signaling pathway (AID 1159527; calls by dose curve; also: nearly all actives have a fitted effect of over 35% in size)
Sequence of Retinoic acid receptor RXR-alpha (Homo sapiens) (P19793 whole entry, looked up): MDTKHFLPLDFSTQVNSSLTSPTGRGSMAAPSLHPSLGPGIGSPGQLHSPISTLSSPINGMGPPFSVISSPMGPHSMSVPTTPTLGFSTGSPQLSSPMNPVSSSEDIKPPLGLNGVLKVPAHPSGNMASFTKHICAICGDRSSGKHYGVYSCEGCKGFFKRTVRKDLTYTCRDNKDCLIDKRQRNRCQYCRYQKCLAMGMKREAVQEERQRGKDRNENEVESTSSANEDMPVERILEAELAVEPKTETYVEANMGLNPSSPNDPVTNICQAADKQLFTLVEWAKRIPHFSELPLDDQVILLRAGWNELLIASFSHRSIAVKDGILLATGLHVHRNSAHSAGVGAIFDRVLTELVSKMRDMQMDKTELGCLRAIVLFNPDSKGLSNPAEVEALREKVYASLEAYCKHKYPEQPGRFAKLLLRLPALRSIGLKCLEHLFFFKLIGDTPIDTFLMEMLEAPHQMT
Method in brief: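 GeneBLAzer RXR-alpha-UAS-bla HEK 293T cells in 2% charcoal-stripped FBS medium were exposed to compounds for 16 hr at 37 C in agonist mode. Beta-lactamase reporter read as 460/530 nm FRET ratio after 2 hr substrate loading.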

Measured: Potency

CCN(Cc1cccnc1)C(=O)c1cccc(Cl)c1[C@]1(C)C(=O)N(Cc2ccc(OC)cc2OC)c2ccc(Cl)cc21
inactive: [6] | [7]
active: [1] 4.08 µM | [2] 5.13 µM | [3] 3.63 µM | [4] 11.5 µM | [5] 45.8 µM | [8] 9.05 µM

C=CC(=O)OCC(CO)(COC(=O)C=C)COC(=O)C=C
inactive: [6]
active: [1] 6.94 µM and 11 µM | [2] 19.6 µM and 13.8 µM | [3] 19.6 µM and 17.4 µM | [4] 34.8 µM and 30.9 µM | [9] 12.3 µM and 13.8 µM | [10] 13.9 µM and 15.5 µM | [7] 21.9 µM | [8] 2.44 µM and 6.86 µM | [11] 49.1 µM and 49 µM

CC(C)(C)C1CCC(CC2=C(O)c3ccccc3C(=O)C2=O)CC1 (configuration not stated)
inactive: [1] | [12] | [2] | [6] | [7] | [11]

Cc1[nH]cnc1C[C@H]1CCc2c(C)c3ccccc3n2C1=O
inactive: [13] | [14] | [4] | [5] | [9] | [10] | [6] | [7] | [11]

Cc1cc2c(cc1C(F)(F)F)N(C(=O)Nc1ccc(Oc3cccnc3C)nc1)CC2
active: [1] 44.3 µM | [2] 19.8 µM | [3] 35.2 µM | [9] 31.4 µM
inactive: [12] | [15] | [5] | [10] | [6] | [7]

CCCCCCCC/C=C\CCCCCCCCOCCO
active: [1] 17.9 µM | [2] 25.4 µM | [3] 22.6 µM | [4] 28.4 µM | [10] 9 µM | [6] 31.9 µM | [7] 31.9 µM | [11] 25.4 µM

CCC(Cl)C(Cl)C(Cl)CC(Cl)C(Cl)C(C)Cl (configuration not stated)
active: [9] 38.9 µM
inactive: [15] | [5] | [16] | [6] | [7] | [11] | [17]

NNc1nc(-c2ccccc2)cs1
active: [3] 2.52 µM
inactive: [13] | [16] | [6] | [7] | [8] | [11] | [18]

Reference: PubChem BioAssay (Tox21)
